# Data published in the supplement of paper PMC9135407.
# “And” between values parts separate entries of the source, which are not always exact repeats. Identical values can stand only once. Counter-ions that a name gives are not always drawn. In all, about 5,800 compounds went through this assay and about 620 (11%) showed activity. This is one part of a sample in which actives are shown more often than they occur. Unmarked numbers belong to inactive results.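 How the source made its calls: active = score above a cut-off or among the top three wells of a plate; in these data no inactive exceeds 0.85.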
# Tested on: primary human hepatic stellate cells (donor 1)
# Assay: scaled lipid accumulation score (0 = DMSO-like, 1 = nortriptyline-like); higher = stronger HSC inactivation (lipid re-accumulation), active = hit call of the paper
# Conditions: 48 h
# [1] = library stock concentration: 10 mM
# [2] = library stock concentration: 1 mM
# [3] = library stock concentration: 3.33 mM
# [4] = library stock concentration: 80 uM
# [5] = library stock concentration: 400 uM
# [6] = library stock concentration: 2 mM
structure (smiles),measurement,setting,value
Cc1ncc(CSSCc2cnc(C)c(O)c2CO)c(CO)c1O,scaled lipid accumulation score,[1],≤ 0
O=C1c2c(O)cc(CO)cc2C(OC2OC(CO)C(O)C(O)C2O)c2cccc(OC3OC(CO)C(O)C(O)C3O)c21 (stereo unspecified) [CASANTHRANOL [cascaroside A shown]],scaled lipid accumulation score,[1],≤ 0
CCCCCCCCCCCSCC(=O)O [3-Thiatetradecanoic Acid],scaled lipid accumulation score,[2],0.006
Cn1cc(-c2[nH]c3cc(NC(=O)[C@H](N)C4CCCCC4)cc4c3c2C=NNC4=O)cn1,scaled lipid accumulation score,[3],≤ 0
same,scaled lipid accumulation score,[1],0.077
CN1c2cc3c(cc2N=C(c2ccc(C(=O)O)cc2)c2ccccc21)C(C)(C)CCC3(C)C,scaled lipid accumulation score,[1],0.08
CNCCCC12CCC(c3ccccc31)c1ccccc12 [Maprotiline HCl],scaled lipid accumulation score,[3],0.678
CNCCC[C@]12CC[C@H](c3ccccc31)c1ccccc12 [Maprotiline HCl],scaled lipid accumulation score,library stock concentration: 7.2 mM,1.22 (active)
CNCCCC12CCC(c3ccccc31)c1ccccc12 [Maprotilline HCl],scaled lipid accumulation score,[1],1.35 (active)
C=CCN1CCc2c(cc(O)c(O)c2Cl)C(c2ccccc2)C1 (stereo unspecified),scaled lipid accumulation score,[1],0.02
NCCNC(=O)c1ccc(Cl)cn1 [Lazabemide hydrochloride],scaled lipid accumulation score,[1],≤ -0.001
CCCCNC(=O)[C@@H]1Cc2ccccc2N1C(=O)[C@@H](N)CC [Butabindide oxalate],scaled lipid accumulation score,[1],0.016
"CCCCCCCCCCCC=CC(C)(C)C=CCCCC(=O)O [7,7-Dimethyleicosadienoic acid]",scaled lipid accumulation score,[2],≤ -0.02
CN1CCN(C2=Nc3cc(Cl)ccc3Nc3ccccc32)CC1 [Clozapine] [listing 1 of 4 here],scaled lipid accumulation score,[1],0.977 (active)
Clc1ccc2c(c1)N=C(N1CCNCC1)c1ccccc1N2 [N-Desmethylclozapine] [listing 1 of 2 here],scaled lipid accumulation score,[1],0.668
CN1CCN(C2=Nc3cc(Cl)ccc3Nc3ccccc32)CC1,scaled lipid accumulation score,[1],0.854 (active)
Clc1ccc2c(c1)N=C(N1CCNCC1)c1ccccc1N2 [N-Desmethylclozapine] [listing 2 of 2 here],scaled lipid accumulation score,[1],0.941 (active)
CN1CCN(C2=Nc3cc(F)ccc3Cc3ccccc32)CC1 [Fluperlapine],scaled lipid accumulation score,[1],0.448
CN1CCN(C2=Nc3cc(Cl)ccc3Nc3ccccc32)CC1 [Clozapine] [listing 2 of 4 here],scaled lipid accumulation score,,1 (active)
CC(NC(=O)C(O)c1cc(F)cc(F)c1)C(=O)NC1C(=O)N(C)c2ccccc2-c2ccccc21 (stereo unspecified),scaled lipid accumulation score,[3],0.011
same,scaled lipid accumulation score,[1],0.133
O=C(Nc1cccc2cccnc12)c1ccc(N2C(=O)C3C4C=CC(C4)C3C2=O)cc1 (stereo not drawn) [IWR-1-endo],scaled lipid accumulation score,[3],≤ 0
same,scaled lipid accumulation score,[1],≤ -0.001
CCCCC/C=C\C/C=C\C/C=C\C/C=C\CCCC(=O)OCc1ccsc1,scaled lipid accumulation score,[2],≤ 0
C[C@]12CC[C@@H]3c4cc(O)c(O)cc4CC[C@H]3[C@@H]1CC[C@@H]2O [2-Hydroxyestradiol],scaled lipid accumulation score,[2],≤ 0
Nc1nccc(-c2ccc3noc(-c4ccc(Cl)cc4)c3c2)n1 [PIM 1 Inhibitor 2],scaled lipid accumulation score,[1],≤ 0
CCNc1nc2c(ncn2[C@H]2C[C@H](O)[C@@H](CO)O2)c(=O)[nH]1 [N2-Ethyl-2'-deoxyguanosine],scaled lipid accumulation score,[1],≤ 0
N.N.N.N.N.N.N.N.N.N.N.N.N.N.O.O.[Cl-].[Cl-].[Cl-].[Cl-].[Cl-].[Cl-].[Ru+4].[Ru+5].[Ru+5] [Ruthenium red],scaled lipid accumulation score,[1],≤ 0
CC(C)=CCC/C(C)=C/CC/C(C)=C/CC/C(C)=C/CC/C(C)=C/CC/C(C)=C/CC1=C(C)C(=O)c2ccccc2C1=O [Vitamin K2],scaled lipid accumulation score,,0.008
CN1CCN(C2=Nc3cc(Cl)ccc3Nc3ccccc32)CC1 [Clozapine] [listing 3 of 4 here],scaled lipid accumulation score,[1],0.967 (active)
CN1CCN(C2=Nc3cc(Cl)ccc3Nc3ccccc32)CC1 [Clozapine] [listing 4 of 4 here],scaled lipid accumulation score,[3],0.105
same,scaled lipid accumulation score,library stock concentration: 6.1 mM,0.429 and 0.648
same,scaled lipid accumulation score,[1],0.755 and 0.578
same,scaled lipid accumulation score,library stock concentration: 15.3 mM,0.769
Cc1cc2c(s1)Nc1ccccc1N=C2N1CCN(C)CC1,scaled lipid accumulation score,library stock concentration: 9.9 mM,0.228
Cc1cc2c(s1)Nc1ccccc1N=C2N1CCN(C)CC1 [Olanzapine],scaled lipid accumulation score,[3],0.171
same,scaled lipid accumulation score,library stock concentration: 6.4 mM,0.341 and ≤ 0
same,scaled lipid accumulation score,[1],0.232
O=C(O)CCC/C=C\C[C@@H]1[C@@H](CC[C@@H](O)CCc2cccc(C(F)(F)F)c2)[C@H](O)C[C@@H]1O,scaled lipid accumulation score,[2],≤ 0
CCN(CC)CCNC(=O)c1cc(S(C)(=O)=O)ccc1OC [Tiapride hydrochloride],scaled lipid accumulation score,,0.066
same,scaled lipid accumulation score,[1],≤ 0 and ≤ -0.027
CCCCOc1cc(C(=O)NCCN(CC)CC)c2ccccc2n1 [Dibucaine],scaled lipid accumulation score,,0.284
CCCCOc1cc(C(=O)NCCN(CC)CC)c2ccccc2n1.Cl [Dibucaine HCl],scaled lipid accumulation score,[1],0.977 (active)
CCCCOc1cc(C(=O)NCCN(CC)CC)c2ccccc2n1 [Dibucaine hydrochloride],scaled lipid accumulation score,library stock concentration: 5.3 mM,0.662
same,scaled lipid accumulation score,[1],≤ 0
CCCCOc1cc(C(=O)NCCN(CC)CC)c2ccccc2n1 [Dibucaine HCl],scaled lipid accumulation score,[3],0.253
CS(=O)(=O)NC(=O)CCC/C=C\C[C@H]1C(=O)C[C@@H](O)[C@@H]1/C=C/[C@@H](O)COc1ccccc1 [Sulprostone],scaled lipid accumulation score,[2],≤ 0
O=C1NC(=O)C(c2cnc3ccccn23)=C1c1cn2c3c(cc(F)cc13)CN(C(=O)N1CCCCC1)CC2 [listing 1 of 2 here],scaled lipid accumulation score,[4],0.956 (active)
same,scaled lipid accumulation score,[1],0.857 (active)
O=C1NC(=O)C(c2cnc3ccccn23)=C1c1cn2c3c(cc(F)cc13)CN(C(=O)N1CCCCC1)CC2 [listing 2 of 2 here],scaled lipid accumulation score,[5],0.836
same,scaled lipid accumulation score,[6],0.699
CC(=O)N[C@H]1[C@H]([C@H](O)[C@H](O)CO)OC(C(=O)O)=C[C@@H]1NC(=N)N [Zanamivir],scaled lipid accumulation score,[3],≤ 0
same,scaled lipid accumulation score,[1],≤ 0
COc1ccc(C(=O)/C(Br)=C\C(=O)O)cc1 [Bromebric acid],scaled lipid accumulation score,library stock concentration: 7 mM,≤ -0.006
n(c1N)c(N(CC)C(C)C)c(nc1C(=O)\N=C(\N)/N)Cl [5-(N-Ethyl-N-isopropyl)amiloride],scaled lipid accumulation score,[1],1.07 (active)
"CN(C)c1nc(N)c(C(=O)NC(=N)N)nc1Cl [5-(N,N-Dimethyl)amiloride hydrochloride]",scaled lipid accumulation score,[1],≤ 0
"c(c1N)(C(=O)\N=C(\N)/N)nc(c(N2CCCCCC2)n1)Cl [5-(N,N-hexamethylene)amiloride]",scaled lipid accumulation score,[1],1.13 (active)
NC(N)=NC(=O)c1nc(Cl)c(N)nc1N,scaled lipid accumulation score,[1],≤ 0
O=C(O)CCCC=CCC1C(=O)CC(O)C1C=CC(O)CCc1ccccc1 (stereo unspecified) [17-phenyl trinor Prostaglandin E2],scaled lipid accumulation score,[2],≤ 0
O=C(O)CCCC=CCC1C(=O)CC(O)C1C=CC(O)CCc1ccccc1 (stereo unspecified) [17-Phenyl-trinor-prostaglandin E2],scaled lipid accumulation score,[2],≤ -0.021
O=C(O)c1cc(N(Cc2ccccc2O)Cc2cc(O)ccc2O)ccc1O [Lavendustin A],scaled lipid accumulation score,library stock concentration: 13.1 mM,≤ -0.007
O=C(O)C(Cc1ccccc1[N+](=O)[O-])=NNc1nc(-c2ccc(Cl)c(Cl)c2)cs1,scaled lipid accumulation score,[3],0.038
same,scaled lipid accumulation score,[1],≤ 0
Nc1ccc(S(=O)(=O)O)cc1.Nc1ccc(S(=O)(=O)O)cc1.[Zn] [Sulfanilate zinc],scaled lipid accumulation score,library stock concentration: 4.9 mM,≤ 0
O=C1NC(=O)C(=Cc2ccc(-c3ccc(F)cc3)o2)S1 (stereo in doubt),scaled lipid accumulation score,[3],0.028
same,scaled lipid accumulation score,[1],≤ 0
O=C1NC(=O)/C(=C/c2ccc(-c3ccc(F)cc3O)o2)S1 [listing 1 of 2 here],scaled lipid accumulation score,[1],1.66 (active)
O=C1NC(=O)/C(=C/c2ccc(-c3ccc(F)cc3O)o2)S1 [listing 2 of 2 here],scaled lipid accumulation score,[5],0.064
same,scaled lipid accumulation score,[2],0.034
same,scaled lipid accumulation score,[6],0.304
same,scaled lipid accumulation score,[3],0.132
same,scaled lipid accumulation score,[1],0.526 and 0.759
"CCCCCCCCC=CCC=CCC=CCCCC(=O)O [5(Z),8(Z),11(Z)-Eicosatrienoic Acid]",scaled lipid accumulation score,[2],0.072
OC[C@H]1NC[C@H](O)[C@@H](O)[C@@H]1O [1-Deoxynojirimycin hydrochloride],scaled lipid accumulation score,[1],≤ -0.07
CNC(=O)[C@H]1O[C@@H](n2cnc3c(NCc4cccc(I)c4)nc(Cl)nc32)[C@H](O)[C@@H]1O,scaled lipid accumulation score,[1],0.019
CNC(=O)[C@H]1O[C@@H](n2cnc3c(NCc4cccc(I)c4)nc(Cl)nc32)[C@H](O)[C@@H]1O [Chloro-IB-MECA],scaled lipid accumulation score,[1],≤ -0.07
Cc1cc(CS(=O)(=O)c2ccccc2)cc(OCc2ccc(CN3CCC[C@@H]3CO)cc2)c1 [listing 1 of 2 here],scaled lipid accumulation score,[3],≤ -0.009
Cc1cc(CS(=O)(=O)c2ccccc2)cc(OCc2ccc(CN3CCC[C@@H]3CO)cc2)c1 [listing 2 of 2 here],scaled lipid accumulation score,[1],1.03 (active)
CCCCC[C@H](O)/C=C/[C@@H]1[C@@H](CCCCCCC(=O)O)[C@H](O)C[C@H]1O [Prostaglandin F1.beta.],scaled lipid accumulation score,[2],≤ 0
COc1ccc2c3n(c(=NC(=O)c4cccnc4)nc2c1OC)CCN3,scaled lipid accumulation score,[5],≤ -0.005
same,scaled lipid accumulation score,[6],≤ -0.005
same,scaled lipid accumulation score,[1],≤ -0.005
CCCCC[C@H](O)/C=C/[C@H]1CC[C@@H](O)[C@@H]1C/C=C\CCCC(=O)O [11-deoxy Prostaglandin F2.beta.],scaled lipid accumulation score,[2],≤ 0
CCCCCCCCCCC1=C(C)C(=O)C(OC)=C(OC)C1=O [Decylubiquinone],scaled lipid accumulation score,library stock concentration: 15.5 mM,≤ -0.021
CCC1(C)OC(=O)N(C)C1=O (stereo unspecified),scaled lipid accumulation score,[1],≤ 0
CCN1CCN(Cc2ccc(Nc3ncc(F)c(-c4cc(F)c5nc(C)n(C(C)C)c5c4)n3)nc2)CC1 [Abemaciclib] [listing 1 of 2 here],scaled lipid accumulation score,[4],0.332
same,scaled lipid accumulation score,[5],0.55
same,scaled lipid accumulation score,[1],0.691
CCN1CCN(Cc2ccc(Nc3ncc(F)c(-c4cc(F)c5nc(C)n(C(C)C)c5c4)n3)nc2)CC1 [Abemaciclib] [listing 2 of 2 here],scaled lipid accumulation score,[6],0.882 (active)
CCN1CCN(Cc2ccc(Nc3ncc(F)c(-c4cc(F)c5nc(C)n(C(C)C)c5c4)n3)nc2)CC1.CS(=O)(=O)O,scaled lipid accumulation score,[3],0.963 (active)
same,scaled lipid accumulation score,[1],0.943 (active)
